Read-out in assay [1]: Pyruvate Dehydrogenase Kinase 4 (PDK4), PDK4 (gene 5166)
As to the kind of experiment: LTEA_HepaRG_PDK4: Life Technologies and Expression Analysis (LTEA) Assay for Pyruvate Dehydrogenase Kinase 4 (PDK4) using HepaRG (AID 2283525). To be noted: mRNA level, 48 h; actives raise or lower the signal. The method, boiled down: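 HepaRG (human liver line), 48 h chemical exposure, 8-pt half-log CRC top 100 uM, 0.5% DMSO vehicle, duplicates. Readout: TaqMan qRT-PCR of PDK4 mRNA, housekeeping-normalized; gain/loss fit relative to DMSO baseline.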

Read-out in assay [2]: NAD(P)H dehydrogenase [quinone] 1 (NQO1), NQO1 (gene 1728)
As to the kind of experiment: LTEA_HepaRG_NQO1: Life Technologies and Expression Analysis (LTEA) Assay for NAD(P)H dehydrogenase [quinone] 1 (NQO1) using HepaRG (AID 2283526). To be noted: mRNA level, 48 h; actives raise or lower the signal. The method, boiled down:
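In this assay, gene expression is read by qRT-PCR after 48 h exposure of HepaRG cells to eight concentrations (max 100 uM, half-log) in 0.5% DMSO. Each chemical runs in duplicate, and activity is scored relative to vehicle.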

Read-out in assay [3]: Nuclear factor erythroid 2-related factor 2 (Homo sapiens) (UniProt Q16236)
As to the kind of experiment: LTEA_HepaRG_NFE2L2: Life Technologies and Expression Analysis (LTEA) Assay for Nuclear factor erythroid 2-related factor 2 (NFE2L2) Transcription Factor using HepaRG (AID 2283527).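 Further: TaqMan qRT-PCR transcript level normalised to ACTB GAPDH and POLR2A housekeeping genes.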 The note with it: mRNA level, 48 h; actives raise or lower the signal. A digest of the protocol: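 HepaRG, 48 h dosing, 8-pt half-log series from 100 uM in 0.5% DMSO, duplicates. Read-out: NFE2L2 mRNA by qRT-PCR (ACTB/GAPDH/POLR2A normalization). Bidirectional curve fit vs DMSO baseline.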

Read-out in assay [4]: succinate dehydrogenase complex iron sulfur subunit B (SDHB), SDHB (gene 6390)
As to the kind of experiment: LTEA_HepaRG_SDHB: Life Technologies and Expression Analysis (LTEA) Assay for succinate dehydrogenase complex iron sulfur subunit B (SDHB) using HepaRG (AID 2283528). To be noted: mRNA level, 48 h; actives raise or lower the signal. The method, boiled down:
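HepaRG cells (~100,000/well, plated 48 h) exposed in duplicate for 48 h in serum-free induction medium to 8-point half-log series from 100 uM in 0.5% DMSO; mRNA by qRT-PCR normalised to ACTB, GAPDH, POLR2A; bidirectional fit versus DMSO.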

Read-out in assay [5]: Signal transducer and activator of transcription 3 (Homo sapiens) (UniProt P40763)
As to the kind of experiment: LTEA_HepaRG_STAT3: Life Technologies and Expression Analysis (LTEA) Assay for Signal transducer and activator of transcription (STAT3) using HepaRG (AID 2283529). To be noted: mRNA level, 48 h; actives raise or lower the signal. A digest of the protocol: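 HepaRG, 48 h exposure, 8-pt half-log series (top 100 uM), 0.5% DMSO vehicle, duplicates. Readout: STAT3 transcript by Fluidigm qRT-PCR, housekeeping-normalized; bidirectional fit vs DMSO baseline.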

Read-out in assay [6]: solute carrier (SLCO1B1), SLCO1B1 (gene 10599)
As to the kind of experiment: LTEA_HepaRG_SLCO1B1: Life Technologies and Expression Analysis (LTEA) Assay for solute carrier (SLCO1B1) using HepaRG (AID 2283530). To be noted: mRNA level, 48 h; actives raise or lower the signal. A digest of the protocol:
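HepaRG, serum-free induction medium, 48 h dosing, 8-pt half-log from 100 uM, 0.5% DMSO vehicle, duplicates. Readout: SLCO1B1 mRNA, qRT-PCR, ACTB/GAPDH/POLR2A normalization; up or down fit vs DMSO.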

Read-out in assay [7]: sulfotransferase 2A1 (SULT2A1), SULT2A1 (gene 6822)
As to the kind of experiment: LTEA_HepaRG_SULT2A1: Life Technologies and Expression Analysis (LTEA) Assay for sulfotransferase 2A1 (SULT2A1) using HepaRG (AID 2283531). The note with it: mRNA level, 48 h; actives raise or lower the signal. A digest of the protocol:
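Transcript levels of SULT2A1, quantified by qRT-PCR and normalized to three housekeeping genes, serve as the readout. Human HepaRG cultures receive test chemicals for 48 h at up to 100 uM in half-log steps, with 0.5% DMSO vehicle.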

Read-out in assay [8]: Transforming Growth Factor (TGFA), TGFA (gene 7039)
As to the kind of experiment: LTEA_HepaRG_TGFA: Life Technologies and Expression Analysis (LTEA) Assay for Transforming Growth Factor (TGFA) using HepaRG (AID 2283532). To be noted: mRNA level, 48 h; actives raise or lower the signal. The method, boiled down: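 qRT-PCR read-out of TGFA transcript, normalized to three housekeeping genes, fitted bidirectionally against 0.5% DMSO baseline. Human HepaRG cultures received chemicals for 48 h at eight half-log concentrations, top 100 uM.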

Read-out in assay [9]: Transforming Growth Factor (TGFB1), TGFB1 (gene 7040)
As to the kind of experiment: LTEA_HepaRG_TGFB1: Life Technologies and Expression Analysis (LTEA) Assay for Transforming Growth Factor (TGFB1) Transporter using HepaRG (AID 2283533). The note with it: mRNA level, 48 h; actives raise or lower the signal. A digest of the protocol:
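HepaRG, 48 h post-plating, switched to serum-free induction medium; chemicals 100 uM top, half-log, 8 pts, 0.5% DMSO, dup; 48 h exposure; RNA → Fluidigm TaqMan qRT-PCR; norm ACTB/GAPDH/POLR2A; bidirectional fit vs DMSO.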

Read-out in the next assay: TIMP1, TIMP1 (gene 7076)
As to the kind of experiment: LTEA_HepaRG_TIMP1: Life Technologies and Expression Analysis (LTEA) Assay for TIMP1 using HepaRG (AID 2283534). The note with it: mRNA level, 48 h; actives raise or lower the signal. A digest of the protocol:
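Readout is TIMP1 mRNA level measured by qRT-PCR and normalized to three housekeeping genes. Human HepaRG cells were treated for 48 h in duplicate at eight concentrations up to 100 uM (0.5% DMSO); gain or loss fitted against DMSO.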

Read-out in assay [10]: Tumor necrosis factor receptor 1 (TNFRSF1A), TNFRSF1A (gene 7132)
As to the kind of experiment: LTEA_HepaRG_TNFRSF1A: Life Technologies and Expression Analysis (LTEA) Assay for Tumor necrosis factor receptor 1 (TNFRSF1A) using HepaRG (AID 2283535). To be noted: mRNA level, 48 h; actives raise or lower the signal. The method, boiled down: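 Read-out is TNFRSF1A transcript level by TaqMan qRT-PCR, normalized to three housekeeping genes, scored as gain or loss of signal versus 0.5% DMSO. Human HepaRG cells received test chemicals for 48 h at up to 100 uM (half-log series).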

Read-out in assay [11]: Thyroid Hormone Responsive (THRSP), THRSP (gene 7069)
As to the kind of experiment: LTEA_HepaRG_THRSP: Life Technologies and Expression Analysis (LTEA) Assay for Thyroid Hormone Responsive (THRSP) using HepaRG (AID 2283536). The note with it: mRNA level, 48 h; actives raise or lower the signal. A digest of the protocol: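 qRT-PCR read-out (Fluidigm TaqMan), housekeeping-normalized (ACTB/GAPDH/POLR2A). HepaRG, 48 h chemical exposure, 8-pt half-log series from 100 uM in 0.5% DMSO, duplicates. Bidirectional curve fit vs 0.5% DMSO baseline.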

Read-out in assay [12]: Cellular tumor antigen p53 (Homo sapiens) (UniProt P04637)
As to the kind of experiment: LTEA_HepaRG_TP53: Life Technologies and Expression Analysis (LTEA) Assay for Tumor Protein P53 (TP53) using HepaRG (AID 2283537). To be noted: mRNA level, 48 h; actives raise or lower the signal. The method, boiled down:
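Differentiated HepaRG cells in serum-free induction medium exposed 48 h in duplicate to 8 half-log concentrations, top 100 uM, 0.5% DMSO. TP53 mRNA by TaqMan qRT-PCR (Fluidigm), normalized to ACTB, GAPDH, POLR2A; fitted bidirectionally versus DMSO.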

Read-out in assay [13]: UDP glucuronosyltransferase (UGT1A1), UGT1A1 (gene 54658)
As to the kind of experiment: LTEA_HepaRG_UGT1A1: Life Technologies and Expression Analysis (LTEA) Assay for UDP glucuronosyltransferase (UGT1A1) using HepaRG (AID 2283538). To be noted: mRNA level, 48 h; actives raise or lower the signal. A digest of the protocol: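 mRNA induction or loss of UGT1A1, by TaqMan qRT-PCR, in duplicate HepaRG wells after 48 h exposure to half-log dilutions topping at 100 uM; DMSO (0.5%) served as baseline.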

Read-out in assay [14]: UDP glucuronosyltransferase (UGT1A6), UGT1A6 (gene 54578)
As to the kind of experiment: LTEA_HepaRG_UGT1A6: Life Technologies and Expression Analysis (LTEA) Assay for UDP glucuronosyltransferase (UGT1A6) using HepaRG (AID 2283539). To be noted: mRNA level, 48 h; actives raise or lower the signal. The method, boiled down:
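HepaRG, 48 h post-plating switch to serum-free induction medium; chemical 48 h, 100 uM top, half-log x8, duplicate, 0.5% DMSO. Phenobarbital 1mM induction control. UGT1A6 mRNA by TaqMan qRT-PCR; gain/loss fit vs DMSO.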

Read-out in assay [15]: X-box binding protein 1 (XBP1), XBP1 (gene 7494)
As to the kind of experiment: LTEA_HepaRG_XBP1: Life Technologies and Expression Analysis (LTEA) Assay for X-box binding protein 1 (XBP1) using HepaRG (AID 2283540). To be noted: mRNA level, 48 h; actives raise or lower the signal. A digest of the protocol: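 Transcript levels of XBP1, measured by qRT-PCR and normalised to three housekeeping genes, were fitted bidirectionally relative to 0.5% DMSO controls. Human HepaRG cells received eight-point half-log dilutions from 100 uM for 48 h.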

The nature of assay [16]: LTEA_HepaRG_LDH_cytotoxicity: Cytotoxicity Assessment in the Life Technologies and Expression Analysis (LTEA) Assay (AID 2283563; active means hit-call score of the fitted dose curve at least 0.9, where 1 is the maximum). The method, boiled down: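 Cells were thawed and plated for 48 h. Medium was then replaced with serum-free induction medium. Chemicals (8 half-log points, maximum 100 uM, 0.5% DMSO) were added in duplicate for 48 h, after which spent medium was assayed for LDH.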

Assay [17] can be described thus: ATG_XTT_Cytotoxicity: Cytotoxicity Assessment in the Attagene TRANS-FACTORIAL HepG2 Assay (AID 2283584; active means hit-call score of the fitted dose curve at least 0.9, where 1 is the maximum). A digest of the protocol:
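Cells: human HepG2, transiently transfected with MRTU reporter constructs. Exposure 24 h. Readout: XTT, cell number. Baseline/neg ctrl DMSO; loss-of-signal scored.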

Assay [18] in a line: TOX21_p53_BLA_p2_viability: Viability Assessment in the Tox21 HCT-116 p53 Agonism Beta-lactamase Assay, Phase 2 (AID 2283591; active means hit-call score of the fitted dose curve at least 0.9, where 1 is the maximum;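 further: compound exposure lasted 16 h at 37 °C; actives lower the ATP signal meaning cytotoxicity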). A digest of the protocol: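 HCT116 p53-bla cells, 4000/well, dosed after 5 h plating (217-fold dilution of DMSO stocks) and incubated 16 h at 37C. Viability taken as cellular ATP by CellTiter-Glo luminescence after 30 min RT; signal loss marks cytotoxicity.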

For assay [19], the target named is Cellular tumor antigen p53 (Homo sapiens) (UniProt P04637). As to the kind of experiment: TOX21_p53_BLA_p2_ratio: Tox21 HCT-116 p53 Agonism Beta-lactamase Assay, Ratio, Phase 2 (AID 2283592; active means hit-call score of the fitted dose curve at least 0.9, where 1 is the maximum). The method, boiled down:
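Plated HCT116 p53-bla cells (4000/well) received compound after 5 h, then 16 h at 37C/5% CO2. CCF4-AM added, 2 h RT. Ratio of 460 to 530 nm emission taken as the p53 reporter signal.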

Inconclusive results are not listed. Calls of active or inactive are those of the source. How the source made its calls, unless noted: active means hit-call score of the fitted dose curve at least 0.9, where 1 is the maximum; inactive means score below 0.9.

The AC50 is the concentration at which the activity in the assay is half-maximal.

Signal transducer and activator of transcription 3 (Homo sapiens), sequence (P40763 whole entry, looked up): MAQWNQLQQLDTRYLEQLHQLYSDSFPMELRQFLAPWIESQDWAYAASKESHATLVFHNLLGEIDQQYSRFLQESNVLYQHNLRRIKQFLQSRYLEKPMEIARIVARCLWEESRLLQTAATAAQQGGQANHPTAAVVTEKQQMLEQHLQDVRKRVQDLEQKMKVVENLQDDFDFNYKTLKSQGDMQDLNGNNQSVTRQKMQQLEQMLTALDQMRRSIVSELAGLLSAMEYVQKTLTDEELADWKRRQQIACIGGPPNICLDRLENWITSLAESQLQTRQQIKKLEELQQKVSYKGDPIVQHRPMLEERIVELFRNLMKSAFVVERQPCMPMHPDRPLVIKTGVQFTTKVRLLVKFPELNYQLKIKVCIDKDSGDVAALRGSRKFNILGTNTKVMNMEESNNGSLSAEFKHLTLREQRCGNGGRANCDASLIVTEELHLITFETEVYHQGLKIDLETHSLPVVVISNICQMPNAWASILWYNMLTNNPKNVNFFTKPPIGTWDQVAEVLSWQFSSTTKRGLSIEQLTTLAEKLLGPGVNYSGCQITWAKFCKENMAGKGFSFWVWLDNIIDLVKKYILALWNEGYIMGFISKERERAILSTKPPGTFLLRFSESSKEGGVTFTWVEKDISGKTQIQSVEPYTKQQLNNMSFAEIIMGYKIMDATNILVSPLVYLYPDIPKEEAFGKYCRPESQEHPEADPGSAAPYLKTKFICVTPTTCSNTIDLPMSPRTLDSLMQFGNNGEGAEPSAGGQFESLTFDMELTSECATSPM
Cellular tumor antigen p53 (Homo sapiens), sequence (P04637 whole entry, looked up): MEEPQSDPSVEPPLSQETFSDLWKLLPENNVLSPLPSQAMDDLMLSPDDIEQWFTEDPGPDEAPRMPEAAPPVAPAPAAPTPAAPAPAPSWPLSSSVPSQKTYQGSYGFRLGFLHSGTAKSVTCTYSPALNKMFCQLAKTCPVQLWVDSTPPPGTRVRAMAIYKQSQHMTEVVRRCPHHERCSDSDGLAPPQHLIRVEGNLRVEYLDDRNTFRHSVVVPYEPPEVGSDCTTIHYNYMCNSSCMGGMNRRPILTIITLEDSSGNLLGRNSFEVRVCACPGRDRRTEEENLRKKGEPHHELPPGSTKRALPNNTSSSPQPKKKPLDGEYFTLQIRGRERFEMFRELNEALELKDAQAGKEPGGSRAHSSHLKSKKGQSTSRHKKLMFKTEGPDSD
Nuclear factor erythroid 2-related factor 2 (Homo sapiens), sequence (Q16236 whole entry, looked up): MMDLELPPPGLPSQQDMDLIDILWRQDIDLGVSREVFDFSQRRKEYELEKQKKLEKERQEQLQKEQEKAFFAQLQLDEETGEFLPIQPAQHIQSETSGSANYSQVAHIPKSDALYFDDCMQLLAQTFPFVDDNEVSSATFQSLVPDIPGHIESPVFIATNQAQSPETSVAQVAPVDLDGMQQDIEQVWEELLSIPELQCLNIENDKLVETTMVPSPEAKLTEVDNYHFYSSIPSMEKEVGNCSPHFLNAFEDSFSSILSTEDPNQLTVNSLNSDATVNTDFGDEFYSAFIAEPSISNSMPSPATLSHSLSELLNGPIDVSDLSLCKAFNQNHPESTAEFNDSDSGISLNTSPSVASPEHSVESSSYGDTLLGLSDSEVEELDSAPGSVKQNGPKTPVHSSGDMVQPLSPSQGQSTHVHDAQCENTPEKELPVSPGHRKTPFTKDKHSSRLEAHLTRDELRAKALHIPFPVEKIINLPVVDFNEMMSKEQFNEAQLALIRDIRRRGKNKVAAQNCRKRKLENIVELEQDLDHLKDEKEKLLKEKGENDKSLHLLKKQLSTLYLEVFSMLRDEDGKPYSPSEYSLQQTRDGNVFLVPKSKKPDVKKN

Take `CC(C)(C)CC(C)(C)c1ccc(O)c(-n2nc3ccccc3n2)c1`: the compound was classed as inactive in [1], in [2], in assay [3], in [4], in [5] and in assay [6]. The outcome in assay [7] is “inactive”; in assay [8], “inactive”; in assay [9], “inactive”; with TIMP1, TIMP1 (gene 7076) it was “inactive”; in [10], “inactive”; in assay [12], “inactive”. Also, the outcome in assay [14], in [15], in [16], in assay [17], in assay [18] and in assay [19] was inactive. Further, the AC50 in assay [11] is 77.9 µM (active); in assay [13] it was 17.4 µM (active).

Take `c1ccc2cc3c(ccc4ccccc43)cc2c1`: the AC50 in assay [1] is 22.9 µM (active); in assay [5], 8.31 µM (active); in assay [6], 8.09 µM (active); in assay [7], 13.3 µM (active); in the assay with TIMP1, TIMP1 (gene 7076), 10.2 µM (active); in assay [11], 5.27 µM (active). The values for the AC50 in [13] and in [15] were 4.24 µM (active) and 17.2 µM (active), respectively. Moreover, the compound was called inactive in assay [2], in assay [4], in [8], in assay [9], in assay [10] and in assay [12]. The outcome in [14], in assay [16], in assay [17], in [18] and in assay [19] was inactive.

On to `CCCCC(CC)COC(=O)CCCCC(=O)OCc1ccccc1` (stereo not drawn), for which the call in assay [1], in assay [2], in [4], in [5], in assay [6] and in assay [7] was inactive. Further, the outcome in assay [8] was “inactive”; in assay [9] it was “inactive”; with TIMP1, TIMP1 (gene 7076), “inactive”; in assay [10], “inactive”; in [11], “inactive”; in [12], “inactive”. The outcome in assay [13], in [14], in assay [15], in assay [16], in assay [17] and in [18] was inactive. The result in [19] was inactive.

Source of the values: PubChem BioAssay (EPA / NIEHS).
